# Several values for one entry are separate records, joined by “and”; a condition that tells them apart may be missing. Equal values may be shown once. Some compounds were tested as several samples or in several runs, with calls that do not always agree. Activity calls are given as the source filed them. How the source made its calls: active means hit-call score of the fitted dose curve at least 0.9, where 1 is the maximum; inactive means score below 0.9.
# Read-out: Interferon-gamma inducible Protein 10 (IP10), CXCL10 (gene 3627)
# Test: BSK_hDFCGF_IP10: BioMAP Diversity Plus: hDFCGF Assay for Interferon-gamma inducible Protein 10 (IP10) Biomarker Activity (AID 2283053)
# Settings: primary human foreskin fibroblasts; actives raise or lower the signal
# Protocol: BSK_hDFCGF is a cell-based, multiplexed-readout assay that uses foreskin fibroblast, a human skin primary cell, with measurements taken at 24 hours after chemical dosing in a 96-well plate.BSK_hDFCGF_IP10 is an assay component measured in the BSK_hDFCGF assay. It measures IP-10 antibody related to regulation of gene expression using ELISA technology.Data from the assay component BSK_hDFCGF_IP10 was analyzed into 1 assay endpoint. This assay endpoint, BSK_hDFCGF_IP10, was analyzed with bidirectional fitting relative to DMSO as the negative control and baseline of activity. Using a type of binding reporter, gain or loss-of-signal activity can be used to understand changes in the signaling as they relate to the gene CXCL10. Furthermore, this assay endpoint can be referred to as a primary readout, because this assay has produced multiple assay endpoints where this one serves a signaling function. To generalize the intended target to other relatable targets, this assay endpoint is annotated to the cytokine intended target family, where the subfamily is chemotactic factor.
# The levels of cell surface (or secreted, indicated by the prefix "s") biomarker endpoints were measured by ELISA. Overt cytotoxicity to cells in confluent adherent cultures (all systems other than the BT system) was assessed by measuring total protein levels using sulforhodamine B (SRB) staining in parallel cultures at the time of biomarker measurements, indicated as SRB endpoints. For proliferation assays for adherent cell types, individual cell types are cultured at sub-confluence and relative cell numbers quantified by SRB staining at time points optimized for each system (48 h: 3C and CASM3C systems; 72 h: BT and HDF3CGF systems; 96 h: SAg system). SRB was performed by staining cells with 0.1% SRB after fixation with 10% TCA and reading wells at 560 nm.Viability and proliferation of PBMC (T cells) was quantified by Alamar Blue reduction for the SAg and BT systems. For PBMC viability (referred to as PBMC Cytotoxicity within the assay endpoint names), cells were plated (75,000/well in a 96-well plate) and then chemical samples added for 1 h before addition of activators, SEB and TSST-1 (20 ng/mL final concentration each). Cells were incubated for 90 h. Then, Alamar Blue (20 uL/well) (Invitrogen, Cat DAL1100) was added for 6 h, and the plates were read with a fluorescence microplate reader at 546/580 nm (excitation/emission). For PBMC proliferation, cells were plated and activated as above but incubated for only 16 h prior to addition of Alamar Blue. Plates were read after 6 h.
Structure (SMILES),outcome,AC50
CN(C)Cc1cc(C(C)(C)C)c(O)c(C(C)(C)C)c1,inactive,12.8 µM (active)
CC(C)CC(=O)CC(C)CC(C)C (stereo not drawn),inactive,–
CC(C)C1OCCN1CCOC(=O)NCCCCCCNC(=O)OCCN1CCOC1C(C)C (stereo not drawn),inactive,–
CCCCCCC(O)CCCCCCCCCCC(=O)OC (stereo not drawn),inactive,–
CCCCCCCCCCCCCCCCCC[N+](C)(C)C,–,2.67 µM (active)
OC(C(F)(F)F)(C(F)(F)F)C(O)(C(F)(F)F)C(F)(F)F,–,20.1 µM (active) and 23.8 µM (active)
CN(C)CCC(c1ccc(Cl)cc1)c1ccccn1 (stereo not drawn),inactive,–
Cc1c(C(N)=O)cc([N+](=O)[O-])cc1[N+](=O)[O-],inactive,–
COc1ccccc1Oc1c(NS(=O)(=O)c2ccc(C(C)(C)C)cc2)nc(-c2ncccn2)nc1OCCO,inactive,–
CC[N+](CC)(CC(=O)Nc1c(C)cccc1C)Cc1ccccc1,inactive,–
Sc1nc2ccccc2s1,inactive,–
C1CN(CCOCCN2CCOCC2)CCO1,inactive,–
O=[N+]([O-])c1cc(S(=O)(=O)Nc2ccccc2)ccc1Nc1ccccc1,–,29.8 µM (active) and 31.5 µM (active)
CCCCCCCCCC/C=C/C1CC(=O)OC1=O (stereo not drawn),inactive,–
Cc1cc(-n2nc3ccc(Cl)cc3n2)c(O)c(C(C)(C)C)c1,inactive,–
CCC[Si](OC(C)=O)(OC(C)=O)OC(C)=O,inactive,–
CC[N+](CC)(CC(=O)Nc1c(C)cccc1C)Cc1ccccc1 (tested in a mixture with another compound),inactive,–
CCCCC(CC)COC(=O)C=Cc1ccc(OC)cc1 (stereo not drawn),inactive,–
CCCCCCCCCCC1CO1 (stereo not drawn),–,34 µM (active)
COC(=O)/C=C\C(=O)OC,inactive,–
COc1ccc(C(=O)c2ccccc2O)c(O)c1,inactive,–
CN(C)c1ccc(C(c2ccccc2)c2ccc(N(C)C)cc2)cc1,inactive,–
O=C(C(=O)c1ccccc1)c1ccccc1,inactive,–
Cc1cccnc1,inactive,–
CCC(C)=NO,inactive,–
Oc1cccc2ccccc12,inactive,–
COc1cc(CNC(=O)CCCC/C=C/C(C)C)ccc1O,inactive,–

# From PubChem BioAssay (EPA / NIEHS)
